# Laboratory results reported in the supplement of paper PMC8728848.
# The full list was thinned out, with the strongest signals kept by preference.
# Experiments:
# Assay in all cases: glycan array binding signal (z-score within array); higher = stronger binding
# Settings in all cases: glycan notation: IUPAC condensed, linker removed; mutation: N224Q
# [1] = target: Fuc(a1-2)Gal
# Outline: (§1)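 Glycan array binding is given as a within-array Z-score, which can be read as non-binding when negative. The arrays, 3228 of them, came from the Consortium for Functional Glycomics database and were retained only where the protein sequence was available. Z-scores were averaged across arrays of the same protein sequence at different concentrations or buffers and across linkers.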
# [2] = target: Fuc(a1-2)Gal(b1-3)GlcNAc(b1-3)GalNAc
# Outline: as §1
# [3] = target: Fuc(a1-2)Gal(b1-3)[Fuc(a1-4)]GlcNAc(b1-2)Man(a1-3)[Fuc(a1-2)Gal(b1-3)[Fuc(a1-4)]GlcNAc(b1-2)Man(a1-6)]Man(b1-4)GlcNAc(b1-4)[Fuc(a1-6)]GlcNAc(b1-4)[Fuc(a1-6)]GlcNAc
# Outline: as §1
# [4] = target: Fuc(a1-2)Gal(b1-4)Glc6S
# Outline: as §1
# [5] = target: Fuc(a1-2)Gal(b1-4)GlcNAc(b1-3)Gal(b1-4)GlcNAc(b1-2)Man(a1-3)[Fuc(a1-2)Gal(b1-4)GlcNAc(b1-3)Gal(b1-4)GlcNAc(b1-2)Man(a1-6)]Man(b1-4)GlcNAc(b1-4)GlcNAc
# Outline: as §1
# [6] = target: Fuc(a1-2)Gal(b1-4)[Fuc(a1-3)]GlcNAc
# Outline: as §1
# [7] = target: Fuc(a1-2)Gal(b1-4)[Fuc(a1-3)]GlcNAc(b1-3)Gal(b1-4)[Fuc(a1-3)]GlcNAc
# Outline: as §1
# [8] = target: Fuc(a1-2)Gal(b1-4)[Fuc(a1-3)]GlcNAc(b1-3)Gal(b1-4)[Fuc(a1-3)]GlcNAc(b1-3)Gal(b1-4)[Fuc(a1-3)]GlcNAc
# Outline: as §1
# [9] = target: Fuc(a1-2)Gal6S(b1-4)Glc
# Outline: as §1
# [10] = target: Fuc(a1-2)[Gal(a1-3)]Gal(b1-4)GlcNAc(b1-2)Man
# Outline: as §1
# [11] = target: Fuc(a1-2)[Gal(a1-3)]Gal(b1-4)GlcNAc(b1-2)Man(a1-3)[Fuc(a1-2)[Gal(a1-3)]Gal(b1-4)GlcNAc(b1-2)Man(a1-6)]Man(b1-4)GlcNAc(b1-4)[Fuc(a1-6)]GlcNAc
# Outline: as §1
# [12] = target: Fuc(a1-2)[Gal(a1-4)]Gal(b1-4)GlcNAc
# Outline: as §1
# [13] = target: Fuc(a1-2)[GalNAc(a1-3)]Gal
# Outline: as §1
# [14] = target: Fuc(a1-2)[GalNAc(a1-3)]Gal(b1-4)Glc
# Outline: as §1
# [15] = target: Fuc(a1-2)[GalNAc(a1-3)]Gal(b1-4)GlcNAc(b1-3)GalNAc
# Outline: as §1
# [16] = target: Fuc(a1-2)[GalNAc(a1-4)]Gal(b1-4)GlcNAc
# Outline: as §1
# [17] = target: Fuc(a1-3)GlcNAc
# Outline: as §1
# [18] = target: Fuc(a1-3)[Gal(b1-4)]GlcNAc(b1-2)Man
# Outline: as §1
# [19] = target: Fuc(a1-3)[Gal(b1-4)]GlcNAc(b1-3)Gal(b1-4)[Fuc(a1-3)]GlcNAc
# Outline: as §1
# [20] = target: Fuc(a1-3)[Gal(b1-4)]GlcNAc(b1-6)[Gal(b1-3)GlcNAc(b1-3)]Gal(b1-4)Glc
# Outline: as §1
# [21] = target: Fuc(a1-3)[Gal(b1-4)]GlcNAc6S
# Outline: as §1
# [22] = target: Fuc(a1-4)GlcNAc
# Outline: as §1
# [23] = target: Fuc(b1-3)GlcNAc
# Outline: as §1
# [24] = target: Gal(b1-3)GalNAc(a1-3)[Fuc(a1-2)]Gal(b1-4)Glc
# Outline: as §1
# [25] = target: Gal(b1-3)GlcNAc(b1-2)[Gal(b1-3)GlcNAc(b1-6)]Man(a1-6)[Gal(b1-3)GlcNAc(b1-2)Man(a1-3)]Man(b1-4)GlcNAc(b1-4)GlcNAc
# Outline: as §1
# [26] = target: Gal(b1-3)GlcNAc(b1-6)Gal(b1-4)GlcNAc
# Outline: as §1
# [27] = target: Gal(b1-3)GlcNAc6S
# Outline: as §1
# [28] = target: Gal(b1-4)GlcNAc
# Outline: as §1
# [29] = target: Gal(b1-4)GlcNAc(b1-2)Man(a1-3)[Gal(b1-4)GlcNAc(b1-2)Man(a1-6)]Man(b1-4)GlcNAc(b1-4)GlcNAc
# Outline: as §1
# [30] = target: Gal(b1-4)GlcNAc(b1-2)Man(a1-3)[Gal(b1-4)GlcNAc(b1-2)Man(a1-6)]Man(b1-4)GlcNAc(b1-4)[Fuc(a1-6)]GlcNAc
# Outline: as §1
binder,measurement,setting,value
AAL (Aleuria aurantia) (protein) MPTEFLYTSKIAAISWAATGGRQQRVYFQDLNGKIREAQRGGDNPWTGGSSQNVIGEAKLFSPLAAVTWKSAQGIQIRVYCVNKDNILSEFVYDGSKWITGQLGSVGVKVGSNSKLAALQWGGSESAPPNIRVYYQKSNGSGSSIHEYVWSGKWTAGASFGSTVPGTGIGATAIGPGRLRIYYQATDNKIREHCWDSNSWYVGGFSASASAGVSIAAISWGSTPQIRVYWQKGREELYEAAYGGSWNTPGQIKDASRPTPSLPDTFIAANSSGNIDISVFFQASGVSLQQWQWISGKGWSIGAVVPTGTPAGW,glycan array binding signal (z-score),[1],4.67
same,glycan array binding signal (z-score),[2],-0.263
same,glycan array binding signal (z-score),[3],0.006
same,glycan array binding signal (z-score),[4],2.29
same,glycan array binding signal (z-score),[5],6.34
same,glycan array binding signal (z-score),[6],3.69
same,glycan array binding signal (z-score),[7],3.57
same,glycan array binding signal (z-score),[8],3.95
same,glycan array binding signal (z-score),[9],3.32
same,glycan array binding signal (z-score),[10],-0.285
same,glycan array binding signal (z-score),[11],-0.153
same,glycan array binding signal (z-score),[12],5.8
same,glycan array binding signal (z-score),[13],0.989
same,glycan array binding signal (z-score),[14],-0.309
same,glycan array binding signal (z-score),[15],-0.32
same,glycan array binding signal (z-score),[16],5.38
same,glycan array binding signal (z-score),[17],3.92
same,glycan array binding signal (z-score),[18],-0.29
same,glycan array binding signal (z-score),[19],1.96
same,glycan array binding signal (z-score),[20],0.019
same,glycan array binding signal (z-score),[21],-0.274
same,glycan array binding signal (z-score),[22],6.22
same,glycan array binding signal (z-score),[23],4.57
same,glycan array binding signal (z-score),[24],-0.303
same,glycan array binding signal (z-score),[25],-0.296
same,glycan array binding signal (z-score),[26],-0.317
same,glycan array binding signal (z-score),[27],-0.309
same,glycan array binding signal (z-score),[28],-0.324
same,glycan array binding signal (z-score),[29],-0.316
same,glycan array binding signal (z-score),[30],-0.216
